Screens deposited in PubChem BioAssay by The Scripps Research Institute Molecular Screening Center.
Wee1 degr inh: inhibitors of human Wee1 degradation. P30291. HeLa Luc-Wee1K328M stability, luciferase luminescence; 100% = proteasome inhibitor MG132 effect. reporter increase, % at 5 µM. 1.2% of 220,000 active. AID 1321;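 active means activation above the mean of all tested compounds plus 3 SD, set per screening run, cut at about 8.8% in these data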;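 further: cells exposed to compound for 20 h before luminescence read; 0% = DMSO alone and 100% = MG132 at 30 µM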
Target sequence (P30291 whole entry K328M): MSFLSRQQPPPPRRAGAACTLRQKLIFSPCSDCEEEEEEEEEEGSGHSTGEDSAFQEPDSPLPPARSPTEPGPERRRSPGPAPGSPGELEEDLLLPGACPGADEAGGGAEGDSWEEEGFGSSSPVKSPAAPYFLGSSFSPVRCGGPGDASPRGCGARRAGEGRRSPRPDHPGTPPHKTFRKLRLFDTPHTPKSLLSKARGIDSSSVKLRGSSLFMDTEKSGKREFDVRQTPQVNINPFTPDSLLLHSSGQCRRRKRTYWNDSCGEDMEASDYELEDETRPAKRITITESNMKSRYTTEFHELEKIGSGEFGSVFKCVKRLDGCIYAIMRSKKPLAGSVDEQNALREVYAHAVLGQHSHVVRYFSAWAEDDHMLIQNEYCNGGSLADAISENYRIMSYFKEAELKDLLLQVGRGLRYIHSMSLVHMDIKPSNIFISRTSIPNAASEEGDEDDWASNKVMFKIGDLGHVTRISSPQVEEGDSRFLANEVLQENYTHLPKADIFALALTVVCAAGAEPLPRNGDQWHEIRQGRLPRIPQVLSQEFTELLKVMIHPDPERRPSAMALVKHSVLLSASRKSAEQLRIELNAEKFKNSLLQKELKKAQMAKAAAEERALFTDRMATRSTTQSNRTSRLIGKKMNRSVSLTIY
hcDAF12 agonist: activators of H. contortus DAF-12 nuclear receptor. AID 652067. HEK293 hcDAF-12 lit1-tk-luc reporter, luminescence; 0% DMSO, 100% Δ7-dafachronic acid. activation, % at 6.8 µM. 1.4% of 370,000 active;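 active means activation above the mean of all tested compounds plus 3 SD, cut at about 5.5% in these data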;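 further: 100% = response to 3 µM Δ7-dafachronic acid high control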
DAX1 inh-1: inhibits human nuclear receptor DAX1 | HEK293 Gal4-DAX1 luciferase reporter, luminescence | inhibition, % at 6.75 µM | 0.99% of 340,000 active;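 active means inhibition above the mean over all tested compounds plus 3 SD, cut at about 4.2% in these data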;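 further: 0% = DAX1-transfected cells with DMSO and 100% = empty-vector control cells with DMSO; inhibition shows as a rise in luminescence from relieved DAX1 repression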
hgDAF12 agonist: agonists of H. glycines DAF-12 nuclear receptor | HEK293 GAL4-hgDAF12 UAS-luciferase reporter, agonist luminescence; normalized to butyrate control | activation, % at 6.8 µM | 1.8% of 370,000 active;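 active means activation above a cutoff set at the mean of all screened compounds plus 3 SD, cut at about 10% in these data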;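 further: 0% = DMSO wells and 100% = sodium butyrate wells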
DAX1 inh-2: blocks DAX1 repression of SF-1 activated StAR promoter; HEK293T StAR-luciferase reporter, SF-1/DAX-1 repression relief; inhibition, % at 6.8 µM; 1.1% of 370,000 active; AID 652010;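 active means inhibition above the mean over all tested compounds plus 3 SD, cut at about 3.6% in these data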;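 further: 0% = DAX-1 cells with DMSO and 100% = cells lacking DAX-1 with DMSO; higher inhibition means more luminescence from relief of DAX-1 repression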
ssDAF12 agonist: activators of S. stercoralis DAF-12 nuclear receptor. HEK293 ssDAF-12/GRIP1 lit1-tk-luc reporter, luminescence; % of 3 µM dafachronic acid response. activation, % at 6.8 µM. 1% of 370,000 active;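 active means activation above the mean over all tested compounds plus 3 SD, cut at about 0.9% in these data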;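 further: 0% = DMSO-only wells and 100% = 3 µM delta7-dafachronic acid wells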
* hit, by the source's call. A selection: hits, their analogues and other compounds. The true share with any hit is near 4.6%.

CCOC(=O)C1CCCN(CC(=O)c2c[nH]c3ccc(C)cc23)C1 (centres undefined) was read as Wee1 degr inh 1.6, hcDAF12 agonist 1.8, hgDAF12 agonist 1.5, DAX1 inh-2 -0.2 and ssDAF12 agonist 1.3*.
COC(=O)C1(C)Nc2ccccc2C(=O)N1c1ccccc1OC (centres undefined) was read as Wee1 degr inh 1.4, hcDAF12 agonist -0.8, DAX1 inh-1 -0.9, hgDAF12 agonist 1.1, DAX1 inh-2 0.4 and ssDAF12 agonist -0.2.
For CCOC(=O)[C@@]12CCCC=C1N(CCc1ccc(Cl)cc1)C(=O)[C@H]2CC(=O)N1CCCC1 the results were hcDAF12 agonist -4.2, hgDAF12 agonist -6.2, DAX1 inh-2 -4.2 and ssDAF12 agonist -2.1.
`c1ccc(-c2ncc3ccccn23)cc1` gave Wee1 degr inh 0.5, hcDAF12 agonist 1.2, DAX1 inh-1 0.8, hgDAF12 agonist 3.2, DAX1 inh-2 0.2 and ssDAF12 agonist -1.6.
Screening CSc1nc(N)nc(C2CC2)n1 returned Wee1 degr inh 4.7, hcDAF12 agonist 1.0, DAX1 inh-1 4.8*, hgDAF12 agonist -1.3, DAX1 inh-2 -0.2 and ssDAF12 agonist -1.1.
`COc1ccc(COc2cc(-c3cccc(OC)c3)nc3ccc(NC(C)=O)cc23)cc1` gave Wee1 degr inh -2.4, hcDAF12 agonist 0.1, DAX1 inh-1 -1.0, hgDAF12 agonist 0.4, DAX1 inh-2 -0.6 and ssDAF12 agonist -1.3.
Screening O=C(NCCc1c[nH]c2ccccc12)c1cc([N+](=O)[O-])cc([N+](=O)[O-])c1 returned hcDAF12 agonist 5.2, DAX1 inh-1 -1.1, hgDAF12 agonist -0.6, DAX1 inh-2 0.1 and ssDAF12 agonist 0.9*.
For COc1cccc2c1C(=O)c1c(O)c3c(c(O)c1C2=O)CC(O)(C(C)=O)CC3OC1CC(N(C)C)C(O)C(C)O1 (centres undefined) the results were hcDAF12 agonist -4.5, DAX1 inh-1 -6.5, hgDAF12 agonist -11.2, DAX1 inh-2 -9.6 and ssDAF12 agonist -2.8.
O=C(NCCCN1CCN(c2ccc(F)cc2)CC1)Nc1ccccc1 was read as hcDAF12 agonist -2.0, hgDAF12 agonist -3.5, DAX1 inh-2 2.3 and ssDAF12 agonist -1.4.
`CCN(CC)CCNC(=O)c1ccc(NC(=O)c2cccc(S(=O)(=O)N3CCc4ccccc43)c2)cc1` gave hcDAF12 agonist -1.5, DAX1 inh-1 0.1, hgDAF12 agonist 1.1, DAX1 inh-2 3.9* and ssDAF12 agonist -1.5.
CCn1c(=O)c(C(=O)CC#N)c(N)n(Cc2ccccc2)c1=O was read as Wee1 degr inh -0.2, hcDAF12 agonist -2.1, DAX1 inh-1 4.9*, hgDAF12 agonist -3.0, DAX1 inh-2 0.6 and ssDAF12 agonist -0.9.
`Cc1ccc(CNC(=O)CCNC(=O)c2ccc([N+](=O)[O-])cc2)cc1` gave hcDAF12 agonist 1.6, DAX1 inh-1 1.9, hgDAF12 agonist 0.1, DAX1 inh-2 -0.8 and ssDAF12 agonist -1.1.
Screening Cc1ccc(NC(=O)c2ccc(OCC3CCCO3)cc2)c(C)c1 (centres undefined) returned Wee1 degr inh 1.9, hcDAF12 agonist 2.2, DAX1 inh-1 -0.6, hgDAF12 agonist 0.4, DAX1 inh-2 0.2 and ssDAF12 agonist -0.7.
CC(C)n1c(=S)[nH]c2scc(-c3cccs3)c2c1=O was read as Wee1 degr inh 9.1*, hcDAF12 agonist 0.2, DAX1 inh-1 -0.8, hgDAF12 agonist 0.5, DAX1 inh-2 0.0 and ssDAF12 agonist -0.2.
COCC1CCCN(C(=O)c2cc(COc3ccc(C(C)=O)cc3)on2)C1 (centres undefined) was read as hcDAF12 agonist 5.7*, DAX1 inh-1 1.1, hgDAF12 agonist 10.3, DAX1 inh-2 4.2* and ssDAF12 agonist -0.6.
For CC(C)CSc1nnc(N)s1 the results were Wee1 degr inh -1.7, hcDAF12 agonist -1.2, DAX1 inh-1 2.6, hgDAF12 agonist 0.4, DAX1 inh-2 1.3 and ssDAF12 agonist -0.6.
